Hits are enriched below; roughly 2.1% of the tested compounds scored in any of these assays.
aSyn yeast inh – alpha-synuclein toxicity inhibition in yeast; Yeast expressing alpha-synuclein, growth rescue, BacTiter-Glo, 24 h; Potency, µM (top dose mostly 46.1 µM), without a hit: at the highest dose growth rescue (activation), most hits filed as activators; hit rate 0.14% among 370,000; AID 652106; further: % of control where 0% means no effect; nearly all actives have a fitted effect of over 65% in size
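Rescue of yeast growth: cells expressing toxic alpha-synuclein, induced in galactose at OD600 0.02, incubated with compound 24 h at 30 C. ATP luminescence quantified growth; inhibitors of toxicity appear as activators.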
TDP-43 yeast inh – inhibitors of TDP-43 toxicity in yeast; TDP-43 expressing yeast growth rescue, BacTiter-Glo, 24 h; hit rate 1.8% among 410,000; AID 652104; Potency, µM (highest dose often 46.1 µM), for the others: at the top dose growth rescue (activation), usual class: activators; further: % of control where 0% means no effect; nearly all actives have a fitted effect of over 50% in size
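Yeast cells expressing TDP-43 under galactose induction are exposed to compounds for 24 hr at 30 deg C. BacTiter-Glo luminescence measures growth, so protective compounds score as activators.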
Abeta yeast res – restores growth of yeast expressing A-beta42 peptide; yeast expressing A-beta42, growth rescue, OD600, 48 h; response scale: 0% DMSO, 100% iron-clioquinol control; hit rate 0.063% among 410,000; Potency, µM (top dose mostly 46.1 µM), actives largely listed as activators; further: nearly all actives have a fitted effect of over 55% in size
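Growth rescue measured by 600 nm absorbance after 48 h yeast culture at 30 C with compound. Values normalized between DMSO and an equimolar ferric chloride plus clioquinol control.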
FUS yeast rescue – FUS proteinopathy suppression in yeast; S. cerevisiae FUS-expressing, growth rescue, OD600, 24 h; hit rate 0.24% among 390,000; AID 1347120; Potency, µM (series often up to 76.6 µM), usual class: activators;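 further: plate controls were DMSO vehicle for no effect and reference control for full effect; nearly all actives have a fitted effect of over 55% in size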
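Restored growth of FUS-toxic S. cerevisiae, read as 600 nm absorbance after 24 h at 30C in galactose medium (starting OD 0.005). Controls CP55940 and DMSO.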
* marks the source's active call; other numbers are inactive results; i = inactive; ? = inconclusive; · = not tested or not shown; [ ] = remark or other dose. The call rests on the fitted dose curve; in most records, active means well fitted curve in the direction sought with a large enough effect; inconclusive means small, poorly fitted or top-dose-only effect, or another doubt; inactive means no such curve, though single readings can be large; an effect the other way counts as inactive or inconclusive. Potency means the concentration at half of the fitted maximal effect.

SMILES	aSyn yeast inh	TDP-43 yeast inh	Abeta yeast res	FUS yeast rescue
CCOc1cc(/C=N\O)cc(Cl)c1OCC	-3.4%	10µM*	i	i
O=C(C[C@H]1CC[C@H]2[C@@H](COC[C@@H](O)CN2S(=O)(=O)c2ccc(F)cc2)O1)N[C@@H]1CCN(Cc2ccccc2)C1	8.0%	14.0%	i	i
CC1=Nc2cc(C(=O)N3CCCC3)ccc2Sc2c(C)ccc(C)c21	?	13.1%	·	?
COc1ccccc1OCCN1CSC(=S)N(C)C1	-66.9%	20µM*	i	i
CCC(=O)Nc1c(C(=O)Nc2ccc3c(c2)OCCO3)oc2ccccc12	5.8%	11.2µM*	i	i
Cc1cnc2c(C)cccc2c1/C=C/c1ccc(N(C)C)cc1	6.1%	·	·	·
COc1ccc(C(=O)OCc2c(-c3cccc(OC)c3)ncc3ccccc23)cc1	0.6%	19.2%	i	i
COc1ccccc1N1CCN(C(=O)c2ccc3c(Cl)c4c(nc3c2)CCCC4)CC1	0.5%	20µM*	i	?
Cc1ccc(SC[C@H](C)CN2CCC(NC(=O)OCc3ccccc3)CCC2=O)cc1 (some centres undefined)	25.1µM*	?	i	?
COc1ccc2cc(C3=CCCCC3)ncc2c1	-8.8%	17.7%	i	i
Cc1cc(C)n(-c2ncccc2[N+](=O)[O-])n1	6.2%	7.1%	i	i
COc1cnc(-c2ccccn2)nc1Oc1ccc(F)cc1F	-10.6%	19.0%	22.4µM*	i
CSc1ccc(CNC(=O)Cn2nc(N3CCN(c4ccccc4)CC3)ccc2=O)cc1	·	14.3%	i	i
Cn1cccc1-c1cc(C(=O)N2CCc3c([nH]c4ccccc34)C2c2ccccn2)[nH]n1 (centres undefined)	0.9%	3.7%	?	17.8µM*
Brc1ccc(-c2ccc(/C=N/Nc3nc4ccccc4[nH]3)o2)cc1	-27.3%	-64.8%	i	i
CN(C(=O)c1ccc(-c2nn(C)c(=O)c3ccccc23)cc1)c1ccccc1	·	14.1µM*	i	i
OC(c1ccc(F)c(F)c1)c1nc(-c2ccccc2)cs1 (centres undefined)	0.0%	14.1µM*	i	i
Cc1ccc(NC(=O)C2CCCN2S(=O)(=O)c2cccc3nsnc23)c(Br)c1 (centres undefined)	·	20µM*	i	i
COc1ccc(C(=O)O/N=C(\N)c2ccccc2)cc1	-68.5%	?	i	i
COc1ccc(-c2c(NC(=O)c3ccco3)oc3c(C)cccc3c2=O)cc1	0.4%	14.1µM*	i	i
COc1ccc(F)cc1-c1cc(NC(C)=O)c2ncc(-c3cccc(C(F)(F)F)c3)n2c1	?	22.4µM*	?	?
CCOc1ccc(N/C=C/C(=O)c2ccc(OC)c(OC)c2)cc1	?	15.8µM*	i	i
COc1ccc(NC(=O)Nc2nnc(Cc3ccc(F)cc3)s2)cc1	-5.2%	-22.1%	i	i
CCOc1ccc(/C=C2\SC(=S)NC2=O)cc1OC	-1.4%	-8.2%	i	i
COc1cc(/C=C2/C(=O)ON=C2C)cc(Cl)c1O	-9.9%	6.2%	?	i
SMILES	aSyn yeast inh	TDP-43 yeast inh	Abeta yeast res	FUS yeast rescue
N#Cc1ccc(CN(c2ccncc2)S(=O)(=O)c2ccccc2)cc1	-9.9%	-2.5%	i	i
Cc1cccc2sc(NNC(=O)c3ccc4c(c3)OCCO4)nc12	14.3%	35.5µM*	?	i
COC(=O)C1=C(C)N(Cc2ccccc2)C(=S)N[C@H]1c1ccc(Br)cc1	4.0%	15.8µM*	i	?
COC(=O)c1ccc(NC(=S)NCCc2cccc(C)c2)cc1	-6.6%	8.91µM*	i	i
CCOc1ccc(-c2cn(-c3ccc(OC)cc3)c(SCC(=O)Nc3ccccc3Cl)n2)cc1	·	9.3%[9.22 µM]	i	i
Nc1ccc(Sc2ccc([N+](=O)[O-])cc2)cc1	20µM*	?	i	i
Cc1cc(N2CCN(c3cccc(C)c3C)CC2)n2cnnc2n1	·	22.4µM*	i	i
Cc1cccc(NC(=O)CSCC(=O)N(C)Cc2ccc(Cl)c(Cl)c2)c1	14.3%	25.1µM*	i	i
CCCNc1ncnc2c1c(-c1ccccc1)cn2-c1ccccc1	·	22.4µM*	i	?
O=C(N[C@@H]1C/C=C\C[C@H](CC(=O)N(CCO)Cc2ccccc2)C(=O)N[C@@H](Cc2ccccc2)COC1=O)OCC1c2ccccc2-c2ccccc21	7.1%	9.0%	i	31.6µM*
CCc1cccc2c(-c3ccccc3)nc(SCC(=O)Nc3ccccc3)nc12	·	3.4%	i	i
O=C(CCC(=O)OCc1ccc([N+](=O)[O-])cc1Cl)Nc1ccccc1	-0.1%	0.2%	i	i
OC[C@@H]1CN(Cc2cccs2)C[C@H](n2cnc3c(N4CCCC4)ncnc32)O1	2.3%	25.9%	i	i
CCN(C)C1CN(Cc2cn(Cc3ccc(C(F)(F)F)cc3)nn2)S(=O)(=O)C1 (centres undefined)	?	11.7%	i	i
COc1ccccc1N1CCN(C(=O)c2ccc3[nH]c(C)c(C)c3c2)CC1	14.6%	19.4%	·	?
C[C@H](NC(=O)c1[nH]cnc1C(=O)Nc1ccccc1)c1ccccc1	-26.0%	25.1µM*	i	i
COc1ccc(C(=O)O/N=C(\N)c2ccc(Br)cc2)cc1	-26.5%	2.51µM*	i	i
CCCCc1ccc(NC(=S)NCc2cccc(OC)c2)cc1	-17.0%	-6.4%[0.397 µM]	10µM*	i
CCc1cccc(NC(=O)C(Cc2ccccc2)n2cccc2)c1 (centres undefined)	·	24.0%	i	i
CCN(CC)C(=O)C1CCCN(c2ncnc3c2cnn3-c2ccc(Cl)cc2)C1 (centres undefined)	2.7%	20µM*	i	?
O=C(CS(=O)(=O)c1cccc2nsnc12)Nc1ccccc1	3.0%	0.0%	i	i
Nc1nc(NCCN2CCOCC2)nc(NCc2ccccc2)c1[N+](=O)[O-]	6.0%	6.5%	i	i
Nc1nc(Nc2ccccc2Br)nc(C(F)(F)F)n1	-4.9%	17.8µM*	i	i
O=C(CSc1nccc(-c2cccs2)n1)Nc1cccc(Cl)c1	2.8%	14.1µM*	i	i
CCCNC(=O)N(C)C[C@H]1Oc2cc(Br)ccc2S(=O)(=O)N([C@@H](C)CO)C[C@@H]1C	1.1%	20.8%	i	i
COC(Cc1n[nH]c(=S)n1-c1ccc(Cl)cc1)OC	5.0%	15.3%	i	i
O=C1c2ccccc2-c2cc(Br)ccc2NC1O (centres undefined)	22.4µM*	?	i	i
O=C1N=C(N2CCCCC2)S/C1=C\c1ccc(Cl)cc1	3.0%	26.7%	i	i
CCOC(=O)C1=CN(Cc2ccco2)S(=O)(=O)N(CC)C1c1ccc(C(F)(F)F)cc1 (centres undefined)	-0.3%	15.5%	i	i

High-throughput results as filed in PubChem.
